Laboratory results reported in PubChem BioAssay (NCI).
The panel holds about 83,000 compounds, 20% with a hit somewhere; the sample as a whole holds those more often.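 Each cell line was grown in a 96-well plate and treated with one concentration of compound for 48 hours. Values below 10 were considered active.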 Unmarked numbers belong to inactive results. Activity calls are given as the source filed them.

test system: HOP-62 NSCLC; assay: NCI-60 one-dose screen, 48 h (100 = growth as untreated, 0 = no growth, -100 = all killed); conditions: 10 µM unless noted
Method: Growth inhibition of the HOP-62 human Non-Small Cell Lung tumor cell line is measured as a screen for anti-cancer activity. Cells are grown in 96 well plates and exposed to the test compound for 48 hours. Compounds are tested at a single concentration, which is 10^-5 M for most compounds. The reported endpoint is percent growth (GI% or GIPRCNT), where numbers from 0 - 100% represent growth inhibition, and numbers from -100% - 0 represent cell death. For example, a value of 40 represents 60% growth inhibition. A value of 0 means no net growth occurred over the course of the experiment. A value of -40 indicates 40% of cells at the beginning of the experiment died by the end of the experiment. A value of -100 means all cells are dead at the end of the experiment.
NCI-60 Human Tumor Cell Lines Screen was performed using the standard one-dose NCI protocol, which is described in more detail at https://dtp.cancer.gov/discovery_development/nci-60/default.htm.
Compounds with GIPRCNT values below 10 were considered active. Activity score was based on GIPRCNT using the following formula: […]
Score is 0 for GIPRCNT values of 100 or above, 50 for GIPRCNT values of 0, and 100 for GIPRCNT values of -100.

| Structure (SMILES) | growth |
| --- | --- |
| Cc1cccc(C)c1Nc1nnc(-c2ccc(F)cc2)o1 | 107% |
| C=CCn1c(SCC(=O)Nc2ccc(C(=O)/C=C/c3ccc(Cl)cc3)cc2)nnc1-c1cc(OC)c(OC)c(OC)c1 | 98.3% |
| O=C1C(=O)c2c(nc3ccc(C(F)(F)F)cn23)-c2ccccc21 | -97.5% (active) |
| CC(C)NS(=O)(=O)c1cccc(-c2ccc3c(=O)n(CCCN)c4c(c3c2)C(=O)c2ccccc2-4)c1 | 91.9% |
| O=Cc1[nH]c(Sc2ccccc2)c2ccccc12 | 85.6% |
| Cc1nccc2c3ccc(OCc4cn(-c5ccc(Cl)cc5)nn4)cc3n(CC(C)C)c12 | 35.6% |
| O=C1NCc2ccc3c(-c4cccc(Cl)c4)c[nH]c3c21 | 22.7% |
| CSc1nc(-c2ccc(F)cc2)c(C#N)c(N2CCOCC2)n1 | 97.3% |
| CCC1=C[C@H]2CN(CCc3c([nH]c4ccccc34)[C@@](C(=O)OC)(c3cc4c(cc3OC)N(C)[C@H]3[C@@](O)(C(=O)OC)[C@H](OC(C)=O)[C@]5(CC)[C@@H]6C[C@@H]6CN6CC[C@]43[C@@H]65)C2)C1 | 10.7% |
| NCCN1CCNCC1 | 103% |
| COc1cc(NCC(=O)Nc2cc(Nc3ccc(C)cc3)ncn2)c(Cl)c(OC)c1Cl | 87% |
| Cc1ccc(SC2c3ccc(C)cc3Oc3nc(N)c(C#N)c(N)c32)cc1 (stereo not given) | 89.8% |
| [2H]c1nc(Nc2ncc3cc(C(=O)N(C)C)n(C4CCCC4)c3n2)c([2H])c([2H])c1N1C([2H])([2H])C([2H])([2H])NC([2H])([2H])C1([2H])[2H] | 52.3% |
| C=C(C)[C@@H]1CC[C@]2(C(=O)N3CCN(C)CC3)CC[C@]3(C)[C@H](CC[C@@H]4[C@@]5(C)C/C(=C/c6ccco6)C(=O)C(C)(C)[C@@H]5CC[C@]43C)[C@@H]12 | 73.6% |
| C=C1C(=O)O[C@H]2[C@H]1CC/C(COC(=O)NCc1nc3ccccc3[nH]1)=C\CC[C@@]1(C)O[C@@H]21 | 95% |
| COC(=O)c1ccc(NC(=O)CSc2nc(-c3ccc(F)cc3)nc3ccccc23)cc1 | 75.5% |
| C=C(C)[C@@H]1CC[C@]2(C(=O)OCCOCCOCC[P+](c3ccccc3)(c3ccccc3)c3ccccc3)CC[C@]3(C)[C@H](CC[C@@H]4[C@@]5(C)CC[C@H](OC(=O)C(Cl)Cl)C(C)(C)[C@@H]5CC[C@]43C)[C@@H]12 | 11% |
| Cc1cccc(C)c1NCc1nnc(-c2ccc(O)cc2)o1 | 111% |
| Cc1nc2sc(C(=O)Nc3ccccc3)c(N)c2cc1C(C)O (stereo not given) | 30.1% |
| Cc1nc2sc(C(=O)Nc3cccc(Cl)c3C)c(N)c2cc1C(C)O (stereo not given) | 25.5% |

| Structure (SMILES) | growth |
| --- | --- |
| COc1ccc(/C=C(/C(=O)N2CCCC2)c2cc(OC)c(OC)c(OC)c2)cc1 | 29.3% |
| Cc1nc(C)c(C)nc1C | 100% |
| C[C@]12CC[C@@H]3c4ccc(O)cc4CC[C@H]3[C@@H]1C[C@H](O)C2 | 72.8% |
| COc1ccc(-c2nc(C#N)c(NCC(c3ccc(Cl)cc3)N3CCCCC3)o2)cc1 (stereo not given) | 107% |
| COc1cc(C2=NNC(c3ccc(N(C)C)cc3)C2)cc(OC)c1OC (stereo not given) | 36.4% |
| Cc1c(Cl)cccc1NC(=O)c1sc2nc3c(cc2c1N)CCCCCC3 | 30.6% |
| Cc1cc(Nc2nc(SCc3ccc(C(=O)Nc4ccc(F)cc4N)cc3)nn3cccc23)n[nH]1 | 23.4% |
| CNS(=O)(=O)c1cccc(-c2ccc3c4c(n(C)c(=O)c3c2)-c2ccccc2C4=O)c1 | 22.2% |
| CCOC(=O)c1c(C)nc2c(c1N)/C(=C/c1ccccn1)C(=O)N2Cc1ccccc1 | -8.66% (active) |
| CCCCCCCc1n(Cc2ccc3ccccc3c2)c2ccccc2[n+]1Cc1ccc2ccccc2c1 | -70.6% (active) |
| CCCCCOC(=O)c1ccccc1O | 85.4% |
| O=CN1N=C(c2ccc(F)cc2)CC1c1cccc(Nc2ccnc3cc(C(F)(F)F)ccc23)c1 (stereo not given) | 60.8% |
| C[C@H]1[C@H](C)CC[C@]2(C(=O)OCCOCCOCC[P+](c3ccccc3)(c3ccccc3)c3ccccc3)CC[C@]3(C)C(=CC[C@@H]4[C@@]5(C)CC[C@H](OC(=O)C(Cl)Cl)C(C)(C)[C@@H]5CC[C@]43C)[C@H]12 | 25.3% |
| C=C(C)[C@@H]1CC[C@]2(C(=O)NCCCO)CC[C@]3(C)[C@H](CC[C@@H]4[C@@]5(C)CCCNC(C)(C)[C@@H]5CC[C@]43C)[C@@H]12 | 89.9% |
| CC(C)C[C@H](C(=O)O)N(C)C(=O)[C@@H]1CCCN1C(=O)[C@H](C)OC(=O)[C@H](CCC(N)=O)NC(=O)[C@@H]1CCC(=O)N1 | 93.4% |
| CN(C)C1=NCCN1 | 107% |
| COc1ccc(C(C)c2cc(OC)c(OC)c(OC)c2)cc1 (stereo not given) | 35.4% |
| COc1ccc(/C=C/C(=O)c2ccc(NC(=O)CSc3nnc(-c4ccc(OC)c(OC)c4)n3-c3ccccc3)cc2)cc1 | 48.5% |
| COc1ccc(C(=O)c2cc(OC)c(C)c(OC)c2)cc1OC(=O)CCl | 30.2% |
| CCN(CC)CC#CCOC(=O)[C@]1(C)CCC[C@]2(C)[C@H]3C[C@H]4C(C(C)C)=C[C@]3(CC[C@H]21)[C@@H]1C(=O)CCC(=O)[C@@H]14 | 79.2% |
